# NOTCH ag – activates NOTCH signaling in reporter cells. NOTCH signaling luciferase reporter cells, luminescence. activation, % at 2.5 µM. 15,000 tested, 0.4% active; in the data active = activation above about 2.2%
# KOR antag MB – OPRK1 (human) antagonism, Maybridge screen; P41145; OPRK1 cells, antagonist mode, fluorescence readout; inhibition, % at 9 µM; 16,000 tested, 0.4% active; AID 652031; in the data active = inhibition above about 50%
# Target sequence (P41145 whole entry, looked up): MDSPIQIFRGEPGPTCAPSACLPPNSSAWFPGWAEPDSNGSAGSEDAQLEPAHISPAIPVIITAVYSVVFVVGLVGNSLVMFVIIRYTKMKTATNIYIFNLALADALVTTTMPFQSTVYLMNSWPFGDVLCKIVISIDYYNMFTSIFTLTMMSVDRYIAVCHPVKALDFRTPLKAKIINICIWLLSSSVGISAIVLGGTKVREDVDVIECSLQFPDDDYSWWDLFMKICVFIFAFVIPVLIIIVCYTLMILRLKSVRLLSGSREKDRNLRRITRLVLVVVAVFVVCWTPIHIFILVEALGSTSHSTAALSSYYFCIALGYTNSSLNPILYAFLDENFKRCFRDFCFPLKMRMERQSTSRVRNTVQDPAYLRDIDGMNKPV
# Luminol counter – luminol signal inhibition, Nox1 inhibitor counter-screen; 16,000 tested, 0.4% active; inhibition, % at 6.7 µM; HRP/luminol/H2O2 chemiluminescence counterscreen; also: reference of the scale not given here
# S1P1 ag – S1P1 (human) receptor agonism; S1P1 agonist cell-based reporter assay; activation, % at 4.5 µM; 16,000 tested, 1.5% active; in the data active = activation above about 80%
# Nox1 inhibitor – blocks human NADPH oxidase 1 activity. inhibition, % at 6.7 µM. 16,000 tested, 0.81% active. HT29 cells, luminol chemiluminescence ROS. Q9Y5S8
# TLR4-MyD88 inh – blocks binding of human TLR4 to MyD88; O00206; Cell-based TLR4-MyD88 binding inhibition assay; inhibition, % at 10 µM; 16,000 tested, 0.06% active; AID 811; in the data active = inhibition above about 45%
# The depositor's hits bear a star; / = not tested or not shown. Shown are actives, neighbours in structure and some others; about 3.7% of the full set was active somewhere. Rule as the data show it, unless noted: active = inhibition above about 75%; inactive = the rest.
SMILES,NOTCH ag,KOR antag MB,Luminol counter,S1P1 ag,Nox1 inhibitor,TLR4-MyD88 inh
Cc1ccnc(-n2c(=S)[nH]c3sc(C)c(C)c3c2=O)c1,-1,3,100*,7,46,6
C=CCNC(NC(=O)OCC)(C(F)(F)F)C(F)(F)F,/,-11,-9,9,-5,6
CCOC(=O)C1CCCN(C(=O)c2ccc(OC)c(OC)c2)C1 (stereo unspecified),0,13,-3,1,4,5
CN(C)c1ccc(-n2nnnc2SCC(=O)c2cc3ccccc3o2)cc1,0,2,19,-26,-12,1
CN(NC=C(C#N)C#N)c1ccccc1[N+](=O)[O-],0,0,-5,-5,104*,2
COc1cc(CCC(=O)NNC(=O)C(F)(F)F)cc(OC)c1OC,-1,-8,-2,-6,9,-1
COc1cc(NC(C)=O)ccc1/C=N/NC(N)=S,-1,12,14,-4,2,-8
Cc1nn(-c2ccccc2)nc1C(=O)NNC(=O)NC(=O)c1ccccc1Cl,-1,6,7,16,-43,22
O=Cc1c(O)c2ccccc2c2ccccc12,0,72*,-5,14,-107,0
Cn1cnc(S(=O)(=O)Nc2ccc(N3CCCCC3)cc2)c1,-2,8,2,1,87*,2
O=[N+]([O-])c1cccnc1SCc1csc2ccc(Cl)cc12,0,14,3,106*,-96,5
O=C(CCN1CCC(c2ccc(Cl)s2)=N1)c1ccc(Cl)s1,3.4*,-6,-2,11,-37,3
COCCNC(=O)c1cnc2ccccc2n1,0,4,1,-4,-41,0
COc1ccc(N(C)CC(=O)O)c(C(=O)O)c1,0,18,-4,5,97*,1
C/C(=N\O)c1cc(-c2ccccc2)no1,-1,3,2,2,-13,-7
N/C(=N\OC(=O)c1cccc(C(F)(F)F)n1)c1cccc(C(F)(F)F)c1,0,5,-2,91*,-8,4
N#CC(C#N)=CNc1cccc(N)n1,-1,-3,-3,4,-3,-8
O=C(/C=C/c1cc(-c2ccccc2)c(C(F)(F)F)s1)c1cccs1,/,63*,-9,100*,-12,-34
CCn1c(-c2cc(-c3ccccc3)sc2N)n[nH]c1=S,-1,5,6,6,98*,-3
N#CC(C#N)=NNc1ccc(Cl)c(Cl)c1C#N,-1,18,15,31,-26,-3
c1csc(-c2nn[nH]n2)c1,2.9*,5,-8,5,5,9
CSc1cccc(NC(=S)Nc2cccc(SC)c2)c1,2.5*,6,-10,5,-26,1
O=c1c2c(-c3ccc([N+](=O)[O-])cc3)onc2n(-c2ccccc2)c(=O)n1-c1ccccc1,-1,-17,2,123*,94*,4
CCOc1ccc(NC(=O)C(Nc2ccc(OCC)cc2)c2ccccc2)cc1 (stereo unspecified),0,-13,-12,1,0,12
O=C1CS/C(=C/C(=O)c2cccs2)N1,0,13,4,2,7,4
SMILES,NOTCH ag,KOR antag MB,Luminol counter,S1P1 ag,Nox1 inhibitor,TLR4-MyD88 inh
COC1OC(OC)C2C3CCC(CC3O)C12 (stereo unspecified),0,-1,2,-4,-52,0
CC(C)=C1CCC(C)C/C1=N\O (stereo unspecified),-1,4,-2,-10,-1,2
O=C1CSCC(=O)N1c1csc(C(F)(F)F)c1-c1ccccc1,0,17,6,100*,-75,1
CCOc1c(NN(C)C)c(=O)c1=O,0,11,102*,21,3,4
Cn1cc(C(=O)O/N=C(\N)c2ccc(C(C)(C)C)cc2)c(C(F)(F)F)n1,0,35,-6,100*,32,-11
CCOC(=O)c1cnc2cc(-c3ccccc3)nn2c1C,0,10,-1,-5,3,1
O=C1C=CC(=O)N1CCc1ccccc1,0,12,6,6,100*,2
N#Cc1c(Cl)cccc1Oc1ccc(S(=O)(=O)Nc2ccc(N3CCCCC3)cc2)cc1,0,6,2,1,-28,8
O=C(S[C@H]1CCC[C@@H]1C(=O)O)c1ccccc1,-1,-7,-1,0,-47,-7
COC(=O)c1cnc(NNC(=O)C(Cl)Cl)nc1C(F)(F)F,1,23,43,14,39,2
N#C/C(=N\Nc1ccc(C(F)(F)F)cc1)S(=O)(=O)c1cccs1,-1,25,0,110*,35,-37
O=S(=O)(NNc1c(Cl)cc(Cl)cc1Cl)c1ccc(Cl)cc1,0,-15,6,13,-24,2
CCOC(=O)c1nnc2c3c(-c4ccccc4)c(-c4ccccc4)nnc3nn2c1C,-1,6,10,101*,-6,-10
O=C(ON=C1CCCCC1)c1ccc(Cl)cc1,0,6,-5,-6,25,-8
COc1ccc(NC(=S)NC(C)(C)C)c([N+](=O)[O-])c1,-1,-11,11,90*,-49,17
CC(=O)Nc1cccc(OCCCNS(=O)(=O)c2ccc(Oc3cccc(Cl)c3C#N)cc2)c1,-1,-5,-3,93*,0,-2
N/C(=N\OC(=O)C(Cl)Cl)c1cccc(-n2cccc2)c1,-1,-7,-6,-21,-57,-7
O=C(NNS(=O)(=O)c1ccc(Cl)cc1)c1csc(CS(=O)(=O)Cc2ccco2)n1,0,3,21,15,50,4
S=c1[nH]cc(-c2ccc(Br)cc2)[nH]1,0,6,-3,8,98*,-1
Cn1c(=O)c2cc3cc(Cl)ccc3nc2c2c(=O)n(-c3ccccc3)c(=O)n(-c3ccccc3)c21,-1,70*,-3,-72,-15,1
N#Cc1c(Cl)cccc1Oc1ccc(S(=O)(=O)NNc2c(Cl)cncc2Cl)cc1,0,3,5,108*,51,-6
O=C(Nc1ccc(N2CCOCC2)cc1Cl)C1CCN(C(=O)OCc2ccccc2)CC1,0,8,-3,101*,-8,3
CS(=O)(=O)/C(C#N)=C/c1ccc(-c2cccs2)s1,0,23,1,-5,-12,-1
CC(=O)NCCSc1cc(C)c(Cl)cc1C,1,-7,-2,-1,-8,10
COc1ccc(N=C=Nc2ccc(OC)cc2)cc1,0,16,-48,2,26,-10
Cc1nc2nc(N)[nH]c(=O)c2nc1C,0,-8,3,111*,-59,23
Nc1nc(N)c(Br)c(=O)[nH]1,0,14,-3,-6,0,12
COc1cc(CCC(=O)NNC(=S)Nc2ccc(F)cc2)cc(OC)c1OC,0,-4,92*,1,13,-3
O/N=C/c1ccc(-c2cc(C(F)(F)F)cc(C(F)(F)F)c2)o1,0,-5,-1,92*,-57,14
O=S(=O)(Oc1ccc(Cl)cc1)c1csc(C(F)(F)F)c1-c1ccccc1,0,-25,2,-9,-52,3

# Screening data deposited in PubChem by The Scripps Research Institute Molecular Screening Center.
